Data on 3 compounds can be found in PubChem BioAssay (NCATS).

Records with an inconclusive call do not appear. Calls of active or inactive are those of the source. The call rests on the fitted dose curve; in most records, active means well fitted inhibition curve with a large enough effect; inconclusive means small, poorly fitted or top-dose-only effect; inactive means flat fitted curve, though single readings scatter.

Common to all, as to assay: qHTS profiling for inhibitors of Plasmodium falciparum proliferation (AID 504749); further: nearly all actives have a fitted effect of over 60% in size
The test system of one test is P93_24. The following applies: P. falciparum in erythrocytes, SYBR Green DNA, 72 h; series mostly up to 28.7 µM. In outline:
(§1)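 Three-day growth assay of blood-stage parasites in erythrocytes (0.3% parasitemia, 2.5% hematocrit) at 37 C, 5% CO2, quantified by SYBR Green DNA staining after overnight detergent lysis.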

Another test relates to P94_40. As to conditions: P. falciparum in erythrocytes, SYBR Green DNA, 72 h. In outline: as §1
A further test relates to PAD. As to conditions: P. falciparum in erythrocytes, SYBR Green DNA, 72 h; series mostly up to 28.7 µM. In outline:
as §1

The subject of another test is PC15. As to conditions: P. falciparum in erythrocytes, SYBR Green DNA, 72 h; series mostly up to 28.7 µM. In outline:
as §1

For the next test, the system named is PC26. As to conditions: P. falciparum in erythrocytes, SYBR Green DNA, 72 h; series mostly up to 28.7 µM. In outline: as §1
The next test concerns PC49. The following applies: P. falciparum in erythrocytes, SYBR Green DNA, 72 h; series mostly up to 28.7 µM. In outline: as §1
The test system of a further test is SC27B. The following applies: P. falciparum in erythrocytes, SYBR Green DNA, 72 h; series mostly up to 28.7 µM. In outline:
as §1

For a further test, the system named is TAB109. The following applies: P. falciparum in erythrocytes, SYBR Green DNA, 72 h; series mostly up to 28.7 µM. In outline:
as §1

The test system of another test is TAB113. As to conditions: P. falciparum in erythrocytes, SYBR Green DNA, 72 h; series mostly up to 28.7 µM. In outline:
as §1

For the next test, the system named is TAB165. The following applies: P. falciparum in erythrocytes, SYBR Green DNA, 72 h; series mostly up to 28.7 µM. In outline: as §1
Potency means the concentration at half of the fitted maximal effect.

On to `C=CCNC1=C2C[C@@H](C)C[C@H](OC)[C@H](O)[C@@H](C)/C=C(\C)[C@H](OC(N)=O)[C@@H](OC)/C=C\C=C(/C)C(=O)NC(=CC1=O)C2=O`, for which the Potency is 1.26 µM (active) with P93_24; 0.794 µM (active) in the test on P94_40; 2 µM (active) in the test with PAD; 2 µM (active) with PC15; 1.51 µM (active) with PC26; 6.31 µM (active) with PC49. Moreover, the Potency in the test on SC27B is 1.78 µM (active); with TAB109 it was 2 µM (active); in the test with TAB113 it was 1.78 µM (active); with TAB165 it was 1.41 µM (active).

Consider `COC1C(OC(=O)/C=C/C=C/C=C/C=C/C(=O)O)CCC2(CO2)C1C1(C)OC1CC=C(C)C` (centres undefined), for which the Potency in the test with P93_24 was 0.0251 µM (active); in the test with P94_40, 0.0251 µM (active); with PAD, 1.41 µM (active); in the test with TAB165, 0.0316 µM (active). In the test with PC49, the Potency entry is “inactive”.

As for `CCCOc1ccc2nc(NC(=O)OC)sc2c1`, the Potency result with P93_24, with PAD, in the test on PC15, with PC26, in the test on PC49 and in the test on SC27B was “inactive” in each case. Besides, the Potency result in the test with TAB109, with TAB113 and in the test on TAB165 was “inactive” in each case.
